Columns and labels:
Experiment in all cases: log2 ratio of Biotin-Ahx-Ub-VS probe labelling (fragment/DMSO); higher = less target engagement (more negative = stronger competition), active = hit call of the paper (q ≤ 0.05, log2 ratio ≤ -1)
Conditions in all cases: compound concentration: 200 uM; treatment time: 3 h
ALG13 = molecular target: T1, ALG13 (UniProt Q9NP73)
T1 sequence (whole entry): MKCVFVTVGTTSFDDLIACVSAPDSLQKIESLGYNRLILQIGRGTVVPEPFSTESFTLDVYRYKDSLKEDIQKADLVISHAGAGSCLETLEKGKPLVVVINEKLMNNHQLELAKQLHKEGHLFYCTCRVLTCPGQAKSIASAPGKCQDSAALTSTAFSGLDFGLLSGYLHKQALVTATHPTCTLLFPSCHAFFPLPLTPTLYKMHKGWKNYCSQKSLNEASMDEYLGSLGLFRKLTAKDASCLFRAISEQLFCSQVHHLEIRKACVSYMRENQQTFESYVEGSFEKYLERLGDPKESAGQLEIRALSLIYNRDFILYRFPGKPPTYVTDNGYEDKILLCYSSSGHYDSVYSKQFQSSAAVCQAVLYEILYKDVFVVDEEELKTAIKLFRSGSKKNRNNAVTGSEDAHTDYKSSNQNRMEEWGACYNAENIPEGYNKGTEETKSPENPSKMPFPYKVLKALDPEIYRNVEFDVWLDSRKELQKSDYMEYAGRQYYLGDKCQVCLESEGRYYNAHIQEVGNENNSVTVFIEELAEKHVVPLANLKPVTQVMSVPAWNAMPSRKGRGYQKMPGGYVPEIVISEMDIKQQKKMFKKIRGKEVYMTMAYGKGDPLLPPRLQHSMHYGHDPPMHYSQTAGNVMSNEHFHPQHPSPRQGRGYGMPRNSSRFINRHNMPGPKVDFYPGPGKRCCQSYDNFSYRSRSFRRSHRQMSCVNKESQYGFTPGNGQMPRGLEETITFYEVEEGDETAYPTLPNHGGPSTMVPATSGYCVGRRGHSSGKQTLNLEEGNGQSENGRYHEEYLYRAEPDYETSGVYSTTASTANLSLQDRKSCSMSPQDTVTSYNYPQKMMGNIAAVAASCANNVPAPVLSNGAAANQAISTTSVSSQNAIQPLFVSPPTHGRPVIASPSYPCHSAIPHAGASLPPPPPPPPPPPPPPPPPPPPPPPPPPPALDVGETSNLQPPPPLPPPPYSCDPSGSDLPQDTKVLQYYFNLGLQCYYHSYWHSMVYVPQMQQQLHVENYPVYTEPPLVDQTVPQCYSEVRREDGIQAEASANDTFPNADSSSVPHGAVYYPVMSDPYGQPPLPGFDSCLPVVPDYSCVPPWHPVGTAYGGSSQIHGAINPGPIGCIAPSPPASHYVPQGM
Procedure, shortened: (§1)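 Triplicate samples of HEK293T lysate, 495 µg each, received fragment at 200 µM or vehicle for 3 h, followed by Biotin-Ahx-Ub-VS (0.5 µM final) for 1 h. After NeutrAvidin enrichment of labelled DUBs and LysC/trypsin digestion, peptides were run by diaPASEF LC-MS/MS. The values are average log2 fragment/vehicle ratios from global-median-normalised Spectronaut label-free quantities, tested by unpaired t-test on proteins having ≥2 unique peptides.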

ATXN3 = ATXN3 (UniProt P54252)
ATXN3, sequence (P54252 whole entry): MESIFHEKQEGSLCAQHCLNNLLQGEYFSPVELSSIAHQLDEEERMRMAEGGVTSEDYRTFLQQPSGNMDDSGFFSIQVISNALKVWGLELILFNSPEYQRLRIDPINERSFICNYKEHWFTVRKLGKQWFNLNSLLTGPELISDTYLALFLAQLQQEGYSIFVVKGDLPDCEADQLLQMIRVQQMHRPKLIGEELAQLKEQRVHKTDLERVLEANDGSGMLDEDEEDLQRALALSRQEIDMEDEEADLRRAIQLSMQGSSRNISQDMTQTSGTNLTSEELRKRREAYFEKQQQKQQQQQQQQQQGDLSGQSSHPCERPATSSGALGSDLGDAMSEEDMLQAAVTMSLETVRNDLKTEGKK
Procedure, shortened: as §1

BAP1 = molecular target: T2, BAP1 (UniProt Q92560)
T2 sequence (whole entry): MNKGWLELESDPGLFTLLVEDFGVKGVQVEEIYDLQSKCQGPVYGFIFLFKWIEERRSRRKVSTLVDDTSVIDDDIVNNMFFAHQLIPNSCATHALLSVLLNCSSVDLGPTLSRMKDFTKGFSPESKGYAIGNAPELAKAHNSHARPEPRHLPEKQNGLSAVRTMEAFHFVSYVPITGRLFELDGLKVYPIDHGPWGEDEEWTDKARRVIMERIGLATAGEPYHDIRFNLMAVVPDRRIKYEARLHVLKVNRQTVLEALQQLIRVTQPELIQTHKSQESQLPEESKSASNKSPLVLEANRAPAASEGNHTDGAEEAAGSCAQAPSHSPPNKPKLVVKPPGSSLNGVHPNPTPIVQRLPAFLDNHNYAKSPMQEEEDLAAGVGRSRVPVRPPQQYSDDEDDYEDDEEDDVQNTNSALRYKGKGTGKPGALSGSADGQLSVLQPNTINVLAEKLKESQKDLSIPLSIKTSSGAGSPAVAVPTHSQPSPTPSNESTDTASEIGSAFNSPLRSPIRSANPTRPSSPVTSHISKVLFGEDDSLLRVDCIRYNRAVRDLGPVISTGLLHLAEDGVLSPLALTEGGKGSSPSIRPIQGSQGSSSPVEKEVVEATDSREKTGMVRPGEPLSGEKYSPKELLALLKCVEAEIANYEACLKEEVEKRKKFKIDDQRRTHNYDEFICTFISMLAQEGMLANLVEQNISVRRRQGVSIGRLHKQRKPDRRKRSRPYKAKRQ
Procedure, shortened: as §1

EIF3F = EIF3F (UniProt O00303)
EIF3F, sequence (O00303 whole entry): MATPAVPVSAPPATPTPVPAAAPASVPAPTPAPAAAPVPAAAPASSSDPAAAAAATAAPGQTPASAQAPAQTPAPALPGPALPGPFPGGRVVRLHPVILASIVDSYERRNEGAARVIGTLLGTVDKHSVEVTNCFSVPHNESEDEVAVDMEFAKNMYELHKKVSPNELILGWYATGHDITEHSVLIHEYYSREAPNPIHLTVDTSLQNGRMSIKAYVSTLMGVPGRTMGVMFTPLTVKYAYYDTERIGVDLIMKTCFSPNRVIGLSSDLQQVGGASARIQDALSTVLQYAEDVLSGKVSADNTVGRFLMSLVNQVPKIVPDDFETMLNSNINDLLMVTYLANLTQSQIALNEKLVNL
Procedure, shortened: as §1

EIF3H = EIF3H (UniProt O15372)
EIF3H, sequence (O15372 whole entry): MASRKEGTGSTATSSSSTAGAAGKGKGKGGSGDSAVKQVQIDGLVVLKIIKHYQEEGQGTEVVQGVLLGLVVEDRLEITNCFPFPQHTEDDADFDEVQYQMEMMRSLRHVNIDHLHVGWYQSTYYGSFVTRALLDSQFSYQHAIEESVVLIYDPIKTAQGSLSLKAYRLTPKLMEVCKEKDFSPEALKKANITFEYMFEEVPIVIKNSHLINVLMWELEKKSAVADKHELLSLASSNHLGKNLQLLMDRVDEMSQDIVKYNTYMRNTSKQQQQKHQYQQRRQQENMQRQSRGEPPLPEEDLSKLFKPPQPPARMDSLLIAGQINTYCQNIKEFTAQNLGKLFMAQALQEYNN
Procedure, shortened: as §1

FAM105A = molecular target: T3, FAM105A (UniProt Q9NUU6)
T3 sequence (whole entry): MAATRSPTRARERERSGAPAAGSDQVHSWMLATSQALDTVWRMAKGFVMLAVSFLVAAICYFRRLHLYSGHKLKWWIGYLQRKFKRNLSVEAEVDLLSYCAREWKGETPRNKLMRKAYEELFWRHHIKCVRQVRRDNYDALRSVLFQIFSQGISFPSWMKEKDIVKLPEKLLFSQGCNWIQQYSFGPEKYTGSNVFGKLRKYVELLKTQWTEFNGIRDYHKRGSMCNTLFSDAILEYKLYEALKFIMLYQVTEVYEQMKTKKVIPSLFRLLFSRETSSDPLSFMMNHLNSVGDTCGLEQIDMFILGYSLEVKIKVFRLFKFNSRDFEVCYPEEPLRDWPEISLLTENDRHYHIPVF
Procedure, shortened: as §1

OTUB1 = OTUB1 (UniProt Q96FW1)
OTUB1, sequence (Q96FW1 whole entry): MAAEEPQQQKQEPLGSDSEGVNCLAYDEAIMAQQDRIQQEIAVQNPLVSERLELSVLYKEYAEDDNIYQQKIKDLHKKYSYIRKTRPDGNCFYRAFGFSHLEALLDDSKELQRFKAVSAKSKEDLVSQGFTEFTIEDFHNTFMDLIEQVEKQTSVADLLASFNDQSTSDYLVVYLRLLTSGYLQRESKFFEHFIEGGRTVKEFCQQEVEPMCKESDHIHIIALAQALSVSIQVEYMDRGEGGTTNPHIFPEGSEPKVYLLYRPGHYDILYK
Procedure, shortened: as §1

OTUD4 = molecular target: T4, OTUD4 (UniProt Q01804)
T4 sequence (whole entry): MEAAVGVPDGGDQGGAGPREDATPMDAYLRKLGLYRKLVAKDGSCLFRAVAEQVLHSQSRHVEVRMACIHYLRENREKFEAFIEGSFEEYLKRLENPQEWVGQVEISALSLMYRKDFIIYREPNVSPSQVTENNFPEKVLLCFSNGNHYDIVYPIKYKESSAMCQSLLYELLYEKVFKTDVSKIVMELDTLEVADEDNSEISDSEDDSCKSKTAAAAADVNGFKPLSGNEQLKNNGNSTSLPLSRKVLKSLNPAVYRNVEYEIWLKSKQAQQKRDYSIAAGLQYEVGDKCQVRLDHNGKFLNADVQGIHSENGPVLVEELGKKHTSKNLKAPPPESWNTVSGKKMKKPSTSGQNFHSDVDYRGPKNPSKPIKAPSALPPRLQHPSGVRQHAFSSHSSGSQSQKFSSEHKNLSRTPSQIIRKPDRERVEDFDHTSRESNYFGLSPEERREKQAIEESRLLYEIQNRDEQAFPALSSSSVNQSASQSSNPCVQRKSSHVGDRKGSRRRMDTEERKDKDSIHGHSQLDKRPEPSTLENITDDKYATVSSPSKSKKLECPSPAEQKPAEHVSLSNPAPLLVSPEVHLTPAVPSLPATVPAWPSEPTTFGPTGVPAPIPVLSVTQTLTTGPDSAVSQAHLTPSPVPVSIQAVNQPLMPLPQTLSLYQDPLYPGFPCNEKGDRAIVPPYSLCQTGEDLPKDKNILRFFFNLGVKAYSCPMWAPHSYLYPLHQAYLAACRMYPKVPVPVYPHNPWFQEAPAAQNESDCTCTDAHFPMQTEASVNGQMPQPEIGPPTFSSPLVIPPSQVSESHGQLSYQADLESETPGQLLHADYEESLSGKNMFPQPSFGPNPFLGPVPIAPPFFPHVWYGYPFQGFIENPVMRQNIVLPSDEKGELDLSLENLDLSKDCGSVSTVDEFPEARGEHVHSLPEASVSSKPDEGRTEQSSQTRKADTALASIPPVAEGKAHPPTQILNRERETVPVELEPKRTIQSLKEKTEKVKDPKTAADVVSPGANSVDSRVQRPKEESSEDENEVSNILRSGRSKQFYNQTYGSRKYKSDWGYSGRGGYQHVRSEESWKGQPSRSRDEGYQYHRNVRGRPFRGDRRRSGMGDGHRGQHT
Procedure, shortened: as §1

OTUD5 = molecular target: T5, OTUD5 (UniProt Q96G74)
T5 sequence (whole entry): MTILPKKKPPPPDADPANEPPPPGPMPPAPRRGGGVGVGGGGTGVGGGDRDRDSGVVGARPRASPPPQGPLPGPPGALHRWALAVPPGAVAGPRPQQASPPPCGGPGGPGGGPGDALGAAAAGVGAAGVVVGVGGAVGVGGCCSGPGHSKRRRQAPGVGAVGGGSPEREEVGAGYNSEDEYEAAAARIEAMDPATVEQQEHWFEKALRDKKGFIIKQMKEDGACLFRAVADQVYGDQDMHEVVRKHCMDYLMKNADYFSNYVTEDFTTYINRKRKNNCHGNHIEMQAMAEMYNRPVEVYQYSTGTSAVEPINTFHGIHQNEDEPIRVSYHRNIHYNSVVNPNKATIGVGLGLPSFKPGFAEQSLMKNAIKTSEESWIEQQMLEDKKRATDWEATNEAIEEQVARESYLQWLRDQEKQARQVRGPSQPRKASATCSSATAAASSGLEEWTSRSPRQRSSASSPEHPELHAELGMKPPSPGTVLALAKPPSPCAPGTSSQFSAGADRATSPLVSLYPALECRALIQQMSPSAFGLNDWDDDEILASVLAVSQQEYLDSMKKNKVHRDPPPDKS
Procedure, shortened: as §1

Measured: log2 ratio of Biotin-Ahx-Ub-VS probe labelling

Cc1nc(CN2CCCN(C(=O)CCl)CC2)no1.Cl
inactive: ALG13 -0.458 | ATXN3 0.224 | BAP1 0.234 | EIF3F -0.233 | EIF3H 0.122 | FAM105A -0.14 | OTUB1 0.0104 | OTUD4 0.243 | OTUD5 -0.0201

Source: the supplement of paper PMC11732987, “Enantioselective OTUD7B fragment discovery through chemoproteomics screening and high-throughput optimisation” (Communications Chemistry, 2025)
